Reference: PubChem BioAssay AID652208 (Broad Institute, 2013)
Potency and affinity values are given separately. Values without a mark were called inactive.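 Rule for the calls: active = Loss of cell signal with fitted half-effect dose at or below twice the top valid tested dose; inconclusive = Poor fit, or flat fit from -70 to -30 percent; inactive = Half-effect above limit, rising signal, or flat within 30 percent.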

Experiment: HEK293T cell cytotoxicity, dose response, cytotoxicity control for HIV Vif inhibitor project, cherry-picks (AID 652208);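 note: 0% = median neutral control wells and -100% = median staurosporine control wells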
Conditions: HEK293T viability, CellTiter-Glo luminescence, 24 h; series mostly up to 26 µM; activity change, negative = cytotoxicity: at the top concentration
For `COc1c2occc2c(OC)c2c(=O)cc(C)oc12`, the “activity change, negative = cytotoxicity” value was -0.016%. In the case of `CC(C)OC(=O)c1cn(-c2ccccc2)nc1-c1ccc2c(c1)OCCO2`, the “activity change, negative = cytotoxicity” value is reported as -1.1%. For `CCOC(=O)Nc1ccc(NCc2ccc(F)cc2)nc1N`, the “activity change, negative = cytotoxicity” value was -5.02%. For `C=CCN1C(=O)/C(=C/c2ccc(-c3ccc(F)cc3)o2)SC1=S`, the “activity change, negative = cytotoxicity” value was -18.7%. For `COc1ccc(-c2nc(CS(=O)(=O)CC(=O)NCCc3ccccc3)c(C)o2)cc1`, the “activity change, negative = cytotoxicity” value was -6.93%. With `COc1ccc(CC(=O)OCC(=O)NCc2ccc(Cl)cc2)cc1` the “activity change, negative = cytotoxicity” value was -9.68%. In the case of `O=C(Nc1ccc2c(c1)nc1n2CCOC1)c1ccccc1`, the “activity change, negative = cytotoxicity” value is reported as -17.4%. In the case of `CC(C)C(=O)N=C1SC2CS(=O)(=O)CC2N1Cc1ccccc1` (configuration not stated), the “activity change, negative = cytotoxicity” value is reported as -10.6%. With `C/C=C/c1ccc(OCCNCc2ccccc2)c(OC)c1` the “activity change, negative = cytotoxicity” value was 0.443%. For `Cc1cccc(Nc2nc(-c3ccc(O)c(O)c3)cs2)n1`, the “activity change, negative = cytotoxicity” value was -4.86%. In the case of `COc1cccc(N2CCN(S(=O)(=O)c3cc4c(cc3C)N(C)CCO4)CC2)c1`, the “activity change, negative = cytotoxicity” value is reported as -2.23%. With `CCN(CC)c1ccc2cc(C(N)=O)c(=O)oc2c1` the “activity change, negative = cytotoxicity” value was 3.22%. In the case of `CCCCn1c(-c2ccncc2)nc2c1c(=O)[nH]c(=O)n2CC(C)C`, the “activity change, negative = cytotoxicity” value is reported as -14.9%. For `CCOC(=O)C1=C(C)NC(=O)NC1`, the “activity change, negative = cytotoxicity” value was 4.76%. For `COc1cccc(-c2cc(NC=O)c3ncc(-c4cc(OC)c(OC)c(OC)c4)n3c2)c1`, the “activity change, negative = cytotoxicity” value was -12.9%. In the case of `CCCOc1ccc(C(O)(CCC)CCN2CCCCC2)cc1` (configuration not stated), the “activity change, negative = cytotoxicity” value is reported as -4.04%. With `Cc1ccc(Nc2nc(N)nc(CSc3nnc(-c4ccncc4)o3)n2)cc1` the “activity change, negative = cytotoxicity” value was -4.38%. With `CCOC(=O)C[C@@H](C#N)NC(=O)[C@@H]1CCCN1C(=O)[C@@H](NC(=O)c1ccc(N)c(Cl)c1)C(C)(C)C` the “activity change, negative = cytotoxicity” value was -8.24%. In the case of `O=C(Cn1c(=O)oc2cc(S(=O)(=O)N3CCCCC3)ccc21)N1CCc2ccccc21`, the “activity change, negative = cytotoxicity” value is reported as -4.05%. For `Cc1nnc(NC(=O)CSc2nnc(NC(=O)C(C)(C)C)s2)s1`, the “activity change, negative = cytotoxicity” value was 7.39%. With `CCOC(=O)C1(Cc2cccc(OC)c2)CCN(CCO)CC1` the “activity change, negative = cytotoxicity” value was -13.8%. With `COc1ccccc1C1C2=C(COC2=O)Nc2cc3c(cc21)OCO3` (configuration not stated) the “activity change, negative = cytotoxicity” value was -19.8%. In the case of `CCOC(=O)Cc1csc(NC(=O)CSc2nnnn2-c2ccc(CC)cc2)n1`, the “activity change, negative = cytotoxicity” value is reported as -4.71%. In the case of `CN1CCc2c(sc(NC(=O)c3cc(Cl)sc3Cl)c2C(N)=O)C1`, the “activity change, negative = cytotoxicity” value is reported as -10.7%. With `COc1ccc(-c2cc(C(F)(F)F)n3nc(C(=O)NCc4ccco4)c(Cl)c3n2)cc1` the “activity change, negative = cytotoxicity” value was -23.3%. With `CCc1ccc(S(=O)(=O)Nc2ccc(-c3ccc4nnc(C)n4n3)cc2)s1` the “activity change, negative = cytotoxicity” value was 5.8%. With `CC(C)c1ccc(NC(=O)N2CCCC2C(=O)Nc2ccc(-n3cnnn3)cc2)cc1` (configuration not stated) the “activity change, negative = cytotoxicity” value was 0.715%. For `COc1ccc(CNC(=O)CN2C(=O)NC(c3ccccc3)(c3ccccc3)C2=O)cc1`, the “activity change, negative = cytotoxicity” value was -6.23%. For `O=C1c2ccccc2C(Nc2ccc(S(=O)(=O)N3CCOCC3)cc2)N1c1ccccn1` (configuration not stated), the “activity change, negative = cytotoxicity” value was -4.6%. For `COc1cccc(CNc2ccc3c(c2)CCC3)c1`, the “activity change, negative = cytotoxicity” value was -9.75%. In the case of `O=C(NNC(=O)c1cc2ccccc2oc1=O)c1ccccc1`, the “activity change, negative = cytotoxicity” value is reported as 6.51%. In the case of `CCOC(=O)C1CCCN(C(=O)c2cc(S(=O)(=O)N(C)C)ccc2N2CCCC2)C1` (configuration not stated), the “activity change, negative = cytotoxicity” value is reported as -14.7%. In the case of `CCn1c(/C=C/c2ccc(F)cc2)nc2ccccc2c1=O`, the “activity change, negative = cytotoxicity” value is reported as -13.8%. For `CCN1C(=O)c2cccc3c(S(=O)(=O)Nc4nc(C)cs4)ccc1c23`, the “activity change, negative = cytotoxicity” value was 0.851%. With `COc1ccc(CC(=O)Nc2ccc(-c3noc(-c4cc(OC)c(OC)c(OC)c4)n3)cc2)cc1` the “activity change, negative = cytotoxicity” value was 0.981%. For `O=C(CCc1ccccc1)Nc1ccccc1`, the “activity change, negative = cytotoxicity” value was 5.54%. In the case of `COc1cc(OC)cc(C(=O)NC(C(=O)Nc2ccc3c(c2)OCO3)C(C)C)c1` (configuration not stated), the “activity change, negative = cytotoxicity” value is reported as 3.67%.
